This is an account of results in PubChem BioAssay AID1671188 (National Center for Advancing Translational Sciences (NCATS), 2021).

Where “and” joins values, the source holds several entries; their conditions need not be identical. Equal entries are not always repeated. Screen size: about 100,000 compounds; about 250 (0.25%) were called active. About 7% were inconclusive and are not listed. The entries come from a sample that favours actives as a whole. A number with no mark means an inactive call. Calls follow the shape of the dose curve; as a rule, active = well fitted inhibition curve with a large enough effect; inconclusive = small, poorly fitted or top-dose-only effect; inactive = flat fitted curve, though single readings scatter.
% is scaled to controls: 0 for no effect and ±100 for the full control effect; potency is read from the fitted curve at half-maximal effect.

Chain of Alanine aminotransferase 2 (Homo sapiens) (Q8TD30 whole entry, looked up): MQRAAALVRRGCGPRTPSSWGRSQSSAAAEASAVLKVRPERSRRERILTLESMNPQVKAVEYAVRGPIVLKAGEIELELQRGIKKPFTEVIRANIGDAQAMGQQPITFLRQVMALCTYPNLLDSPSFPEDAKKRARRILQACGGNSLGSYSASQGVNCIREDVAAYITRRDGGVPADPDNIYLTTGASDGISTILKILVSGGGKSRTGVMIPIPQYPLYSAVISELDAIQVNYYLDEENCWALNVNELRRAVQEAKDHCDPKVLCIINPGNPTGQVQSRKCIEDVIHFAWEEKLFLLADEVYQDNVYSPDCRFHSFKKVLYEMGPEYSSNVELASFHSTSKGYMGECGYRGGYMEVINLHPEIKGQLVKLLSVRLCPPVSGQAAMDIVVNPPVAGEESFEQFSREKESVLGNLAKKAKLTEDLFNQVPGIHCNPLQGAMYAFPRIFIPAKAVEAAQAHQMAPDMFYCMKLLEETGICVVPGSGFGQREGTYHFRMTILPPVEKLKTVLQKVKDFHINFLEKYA

This experiment has as its target Alanine aminotransferase 2 (Homo sapiens) (UniProt Q8TD30). Nature of the experiment: Primary qHTS assay for inhibitors of Glutamate pyruvate transaminase 2 (GPT2). Also: nearly all actives have a fitted effect of over 60% in size. As to conditions: Recombinant GPT2, coupled pyruvate oxidase/HRP Amplex Red fluorescence; series mostly up to 57.7 µM; activity change, negative = inhibition: at the top concentration. On the procedure:
Assay Provider: Zhenghe John Wang Ph.D.
Case Western Reserve University, Cleveland OH
Glutamate pyruvate transaminase 2 (GPT2) catalyzes the reversible transamination of glutamate and pyruvate to provide a-ketoglutarate and alanine. We have optimized an assay for GPT2 enzymatic activity that couples pyruvate formation to detection of fluorescence using an established pyruvate oxidase/horseradish peroxidase / Amplex Red system.
Screening conditions were 250uM a-KG, 2mM L-alanine, and 10ng/uL GPT2 in […] of solution; 10uL of Amplex reaction mix (outlined below) were added so that final concentrations of Amplex reagents in 50uL were 0.2mM ThPP, 0.2U/mL PO and HRP, and 50uM Amplex.
NOTE: The volume of GPT2 in the system depends on the activity of it. The activity is different every batch. You need to test the activity before the assay. For full plate assay with automation, plate 20uL of GPT2 buffer to pin into, then add 10uL of GPT2 dilution followed immediately by 10uL of substrate dilution. 2 Columns of the plate were devoted to GPT2 buffer ([…] PH7.5, 0.0001% Tween) + 50uM AOA (known GPT2 inhibitor) to serve as a positive control. Complete the assay as normal. Amplex-red buffer: […] PH7.5, 1 mM EDTA, 1 mM MgCl2.
1. Combine a-KG and L-alanine at desired concentrations and incubate for at least 10 minutes at 37C. Stocks of L-alanine and a-KG are diluted in distilled water. However, the stocks were diluted in GPT2 buffer for the assay.
2. Prepare GPT2 dilution at the desired concentration in GPT2 buffer.
3. Plate 40uL of GPT2 dilution with 40uL of substrate dilution and let incubate for 30 minutes at room temperature.
4. Add 20uL of Amplex reaction mix prepared as follows: 1.5uL 200U/mL Horseradish Peroxidase, 200mM Thiamine Pyrophosphate, 200U/mL Pyruvate Oxidase; 7.5uL 10mM Amplex Red; 288uL Amplex Buffer.
5. Incubate for 30 minutes at room temperature in the dark, then image using AM_Amplex_Fluorescence on plate reader nearest the window.
As for `O=C(C1CCC1)N1CCC(n2cnnc2C2CC2)CC1`, the outcome was inactive.

In the case of `CC(=O)N1C[C@@H]2CCCN3CCC[C@@H]([C@H]23)[C@H]1CCCC(=O)N1CCN(C2CCN(C)CC2)CC1`, the outcome was inactive.

`O=C(C1CCCN(Cc2cccc(-c3ccc(F)cc3F)c2)C1)N1CCCCC1` (stereo not drawn): the outcome was inactive.

In the case of `CC(C)c1noc(-c2cn(C3CCN(C(=O)c4cccc(C#N)c4)C3)nn2)n1` (stereo not drawn), the outcome was inactive.

Take `COc1ccc(CN2CCn3c(nn(-c4ccncc4)c3=O)C2)cc1`: the result was inactive.

On to `O=C(NCc1ccc(Cl)nc1)c1cnn2ncccc12`, for which the “activity change, negative = inhibition” value is 0.0904% [at 88.5 µM].

As to `COCCN1CC(CO)C2(CCN(Cc3cnn(C(C)C)c3)CC2)C1` (stereo not drawn), the outcome was inactive.

Consider `O=C(C1COc2ccccc2O1)N1CCc2c(nc3cc(-c4ccccc4)[nH]n3c2=O)C1` (stereo not drawn), for which the “activity change, negative = inhibition” value is -6.07%.

Turning to `CN1CCN(C(C)(CN)c2ccccn2)CC1` (stereo not drawn), the “activity change, negative = inhibition” value was -8.19% [at 88.5 µM].

Consider `O=C(c1ccc(F)cc1)N1CCCC(C(=O)N2CCCC2c2nc3ccncc3[nH]2)C1` (stereo not drawn), for which the “activity change, negative = inhibition” value is 2.57%.

Take `O=C(c1cc(Cl)ccc1F)N1CCN(c2cc(C(F)(F)F)ncn2)CC1`: the “activity change, negative = inhibition” value was 2.26%.

As to `N#Cc1ccc(CN2CCC3(Cc4ccccc4NC3=O)C2)cc1` (stereo not drawn), the “outcome” value was “inactive [at 88.5 µM]”.

Consider `CNC(=O)c1ccccc1Nc1nc(Nc2ccc(N3CCOCC3)cc2OC)ncc1Cl`, for which the Potency was 10.9 µM (active) and 7.08 µM (active).

As to `COc1ccc(-c2nnc(C[C@@H]3C[C@@H](C(C)C)[C@H](CN4CCC(C(N)=O)CC4)C=C3C)o2)cc1`, the Potency result was “inactive”.

As for `Cc1ccc(Nc2ccnc(N3CCC(C(=O)Nc4ccccc4F)CC3)n2)cc1`, the result was inactive.

Turning to `COc1ccc(CN2CCN(c3nc4ccccc4o3)CC2CCO)cc1C` (stereo not drawn), the “activity change, negative = inhibition” value was -2.15% [at 11.5 µM].

On to `Cc1noc(C)c1-c1cc2c(cc(C)n2C)c(NCCCn2ccnc2)n1`, for which the activity change, negative = inhibition was -9.58% [at 88.5 µM].

`COc1ccc(C(=O)N2CC[C@@H](CC(=O)O)[C@@H](CCN3C[C@@H]4C[C@H](C3)c3cccc(=O)n3C4)C2)cc1`: the “activity change, negative = inhibition” value is -10.5%.

Turning to `Cc1nc([C@H]2CCN(Cc3ccoc3)C[C@H]2NC(=O)C2CC2)n[nH]1`, the “activity change, negative = inhibition” value was -0.884%.

Turning to `CN1CCC(N2CCC[C@H]2c2nc(-c3ccc(OC4CCCCC4)nc3)no2)CC1`, the “activity change, negative = inhibition” value was 1.89% [at 88.5 µM].

As for `O=C(Cn1nc2c(cc1=O)CCCC2)NCCn1ccc2ccc(Cl)cc21`, the “activity change, negative = inhibition” value was 3.99%.

On to `COCCC1(NS(C)(=O)=O)CCN(S(=O)(=O)c2ccc3c(c2)OCCO3)CC1`, for which the result was inactive.

Turning to `COc1cc2c(cc1CN1C[C@H]3CC[C@@H]1CN(C(=O)c1cnccn1)C3)CCC2`, the outcome was inactive.

As to `NC(=O)c1cccnc1N1CCN(CC2(O)CNCCOC2)CC1` (stereo not drawn), the “activity change, negative = inhibition” value is -3.06%.

For `C=CCN(C)C(=O)C[C@@H]1c2nc(NC(=O)c3ccc(C(C)(C)C)cc3)sc2C[C@@H]2[C@](C)(CO)[C@H](O)CC[C@]21C`, the result was inactive.

As to `COc1cccc(CN(C)C2CCc3nn(C)c(=O)n3CC2)n1` (stereo not drawn), the outcome was inactive.

Take `CNC(=O)c1ccccc1Nc1nc(Nc2ccc3c(c2OC)CCC[C@@H](N2CCN(CCO)CC2)C3)ncc1Cl`: the “activity change, negative = inhibition” value was 2.02%.

`COc1ccc(NC(=O)N2CCC(O)(c3csc(CN4CCc5ccccc5C4)n3)CC2)cc1`: the “activity change, negative = inhibition” value was -11.3%.

Turning to `COc1ccccc1Nc1ncc2c(n1)CN(C(=O)COc1ccccc1)CCN2`, the “outcome” value was “inactive [at 88.5 µM]”.

For `C=CCn1cc2c3c(cccc31)[C@H](CC(C)C)N[C@H](C(=O)NCC1CC1)C2`, the outcome was inactive.

In the case of `O=C(NCc1ccc(Cl)nc1)c1ccn2cncc2c1`, the outcome was inactive.

On to `O=C(NCc1cccc(Cl)c1)c1ccc2nnc(Cc3ccc(Cl)cc3)n2c1`, for which the “activity change, negative = inhibition” value was 1.38%.

In the case of `O=C(CC1CCN(C(=O)c2ccco2)C1)N1CCOCC1` (stereo not drawn), the “activity change, negative = inhibition” value is -3.27%.

As for `CN(C)[C@H]1CCCCN(CC2CCC(N)CC2)C1` (stereo partly drawn), the “activity change, negative = inhibition” value is 2.48%.

For the molecule `OCC1(CN2CCCC2)CCN(Cc2ccc(OC(F)(F)F)cc2)CC1`, the “activity change, negative = inhibition” value is -6.92%.

For `CN(C)C(=O)NC1CCN(c2nc3ncccc3o2)CC1`, the result was inactive.

With `COc1cccc(CN2C(=O)OC3(CCN(C(=O)c4scnc4C)CC3)C2(C)c2cccnc2)c1` (stereo not drawn), the outcome was inactive.

For `CCOC(=O)C1CCN(C(=O)c2nc3sccn3c2-c2ccc(OC)cc2)CC1`, the “outcome” value was “inactive [at 88.5 µM]”.

For `COc1ccc(-c2cc(-c3cccc4[nH]ncc34)cn3cncc23)cn1`, the outcome was inactive.

On to `CCOc1ccc(CCCC(=O)N2CC[C@@](C)(O)[C@@H](O)C2)cc1C`, for which the outcome was inactive.

Regarding `COCc1cc(C[C@@H]2C[C@H](NC(=O)Nc3ccccc3)C2(C)C)no1`, the “activity change, negative = inhibition” value is -3.55% [at 88.5 µM].

As for `COc1ccccc1-c1ccc2c(C(=O)NCCc3ccc(Cl)cc3)nn(C)c2n1`, the “activity change, negative = inhibition” value is -16.6%.

`O[C@@H]1C[C@@H](c2nc(-c3cccnc3)no2)N(Cc2cccs2)C1`: the “activity change, negative = inhibition” value is -4.15% [at 88.5 µM].

For the molecule `CC[C@@H]1Cc2cc(O)ccc2C2=C1c1ccc(O)cc1C[C@H]2CC`, the Potency was 11.2 µM (active).

Regarding `CC(C)(O)CCc1ccc(C(=O)N2CCOc3ccc(Cl)cc3C2)cc1`, the “activity change, negative = inhibition” value is -18.3%.

On to `CCC(=O)N1CCCC(Cc2ncc(C)n2C(C)C)C1` (stereo not drawn), for which the “activity change, negative = inhibition” value is 4.66%.

In the case of `O=C1NCCOCCN(S(=O)(=O)c2cccs2)[C@@H]2CCCC[C@H]12`, the “activity change, negative = inhibition” value is 3.21%.

Take `C#CCN(Cc1nc(-c2cc(OC)ccc2F)oc1C)C1CCCCC1`: the outcome was inactive.
